PubChem BioAssay (NCATS)
Records with an inconclusive call do not appear. The source made the active and inactive calls. Calls follow the shape of the dose curve; as a rule, active = well fitted curve in the direction sought with a large enough effect; inconclusive = small, poorly fitted or top-dose-only effect, or another doubt; inactive = no such curve, though single readings can be large; an effect the other way counts as inactive or inconclusive. Where a SMILES comes first, the peptide text is derived from it. The star is where a group is joined. Hexanoyl = CCCCCC(=O)*

What was measured:
CRL-7250 = normal cell line; assay: Cytotoxic Profiling of Annotated Libraries Using Quantitative High-Throughput Screening (AID 1296008); conditions: Five cell lines viability, CellTiter-Glo ATP luminescence, 48-72 h; max response: stronger effect = lower value; also: nearly all actives have a fitted effect of over 60% in size; as to max response: % is scaled to controls: 0 for no effect and ±100 for the full control effect
How it was run: (§1)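 Cytotoxicity was measured as CellTiter-Glo ATP luminescence, read after 10 min at room temperature. Compound treatment of the cells lasted 48 or 72 hr at 37 degrees Celsius in a qHTS format.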

HEK293 = assay: as above; conditions: Five cell lines viability, CellTiter-Glo ATP luminescence, 48-72 h; max response: stronger effect = lower value
How it was run: as §1

HaCat [1] = assay: as above; conditions: Five cell lines viability, CellTiter-Glo ATP luminescence, 48-72 h; max response: stronger effect = lower value
How it was run: as §1

KB-3-1 = assay: as above; conditions: Five cell lines viability, CellTiter-Glo ATP luminescence, 48-72 h; max response: stronger effect = lower value
How it was run: as §1

NIH3T3 = assay: as above; conditions: Five cell lines viability, CellTiter-Glo ATP luminescence, 48-72 h; max response: stronger effect = lower value
How it was run: as §1

HACAT [2] = assay: qHTS assay to identify novel small-molecules to repurpose for Merkel cell carcinoma treatment (AID 1296009); conditions: MCC and control cell lines, CellTiter-Glo viability, 72 h; at 44.8 µM (top of the series) unless noted; also: nearly all actives have a fitted effect of over 60% in size
How it was run: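 After compound transfer in DMSO, plates were kept 72 hr at 37 degree celsius. Luminescent ATP signal from CellTiter-Glo served as viability measure, normalized against DMSO and no-cell controls.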

C33A = assay: Primary qHTS to identify gynecologic anti-cancer compounds using libraries of approved drugs and bioactive compounds (AID 1345084); conditions: Gynecologic cancer cell panel viability, ATPlite luminescence, 48 h; series mostly up to 57.5 µM; also: % is scaled to controls: 0 for no effect and ±100 for the full control effect; nearly all actives have a fitted effect of over 55% in size
How it was run: (§2)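 Cells, 1,000 per well, plated 16 h, then exposed 48 h at 37 C to compounds. Viability by ATPlite luminescence after 15 min at room temperature.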

CAOV3 = assay: as above; conditions: Gynecologic cancer cell panel viability, ATPlite luminescence, 48 h; series mostly up to 57.5 µM
How it was run: as §2

CASKI = assay: as above; conditions: Gynecologic cancer cell panel viability, ATPlite luminescence, 48 h; series mostly up to 57.5 µM
How it was run: as §2

Es-2 = assay: as above; conditions: Gynecologic cancer cell panel viability, ATPlite luminescence, 48 h; series mostly up to 57.5 µM
How it was run: as §2

HeLa = assay: as above; conditions: Gynecologic cancer cell panel viability, ATPlite luminescence, 48 h; series mostly up to 57.5 µM
How it was run: as §2

Hek293T = assay: as above; conditions: Gynecologic cancer cell panel viability, ATPlite luminescence, 48 h, control line for the selectivity index; series mostly up to 57.5 µM
How it was run: as §2

JEG-3 = assay: as above; conditions: Gynecologic cancer cell panel viability, ATPlite luminescence, 48 h; series mostly up to 57.5 µM
How it was run: as §2

OV90 = assay: as above; conditions: Gynecologic cancer cell panel viability, ATPlite luminescence, 48 h; series mostly up to 57.5 µM
How it was run: as §2

PA-1 = assay: as above; conditions: Gynecologic cancer cell panel viability, ATPlite luminescence, 48 h; series mostly up to 57.5 µM
How it was run: as §2

CC1(C)Oc2ncnc(N)c2N=C1c1ccc(C2CCC(CC(=O)O)CC2)cc1 (stereo not given)
inactive: max response (CRL-7250) 3.48% | max response (HEK293) 0.549% | outcome (HaCat [1]) | outcome (KB-3-1) | max response (NIH3T3) 0.325% | outcome (HACAT [2]) | Potency (C33A) | Potency (CAOV3) | outcome (CASKI) | Potency (Es-2) | Potency (HeLa) | Potency (Hek293T) | Potency (JEG-3) | Potency (OV90) | Potency (PA-1)

CC(=O)OC/C(=C/C(=O)O)CC[C@@H]1C(CO)=CC[C@@H]2C(C)(C)CCC[C@@]12C
inactive: max response (CRL-7250) 1.35% | max response (HEK293) 1.68% | outcome (HaCat [1]) | outcome (KB-3-1) | max response (NIH3T3) -1.93% | outcome (HACAT [2]) | Potency (C33A) | Potency (CAOV3) | outcome (CASKI) | Potency (Es-2) | Potency (HeLa) | Potency (Hek293T) | Potency (JEG-3) | Potency (OV90) | Potency (PA-1)

COC(=O)C1=C[C@@H](O)[C@@H](O)[C@H](O[C@@H]2O[C@H](CO)[C@@H](O)[C@H](O)[C@H]2OC(=O)/C=C/c2ccccc2)C1
inactive: max response (CRL-7250) -2.62% | max response (HEK293) -6.26% | outcome (HaCat [1]) | max response (KB-3-1) -5.3% | max response (NIH3T3) -1.73% | outcome (HACAT [2]) inactive [at 17.4 µM] | Potency (C33A) | Potency (CAOV3) | outcome (CASKI) | Potency (Es-2) | Potency (HeLa) | Potency (Hek293T) | Potency (JEG-3) | Potency (OV90) | Potency (PA-1)

CCc1nn(CCO)c(CC)c1Oc1cc(C#N)cc(C#N)c1
inactive: outcome (CRL-7250) | max response (HEK293) 2.02% | outcome (HaCat [1]) | outcome (KB-3-1) | max response (NIH3T3) -3.44% | outcome (HACAT [2]) | Potency (C33A) | Potency (CAOV3) | outcome (CASKI) | Potency (Es-2) | Potency (HeLa) | Potency (Hek293T) | Potency (JEG-3) | Potency (OV90) | Potency (PA-1)

OC[C@H]1O[C@@H](O[C@H]2[C@H](O)[C@@H](CO)O[C@@H](OCc3ccccc3)[C@@H]2O[C@@H]2OC[C@](O)(CO)[C@H]2O)[C@H](O)[C@@H](O)[C@@H]1O
inactive: max response (CRL-7250) -8.44% | max response (HEK293) -1.87% | outcome (HaCat [1]) | max response (KB-3-1) 7.58% | max response (NIH3T3) 1.27% | outcome (HACAT [2]) inactive [at 17.4 µM] | Potency (C33A) | Potency (CAOV3) | outcome (CASKI) | Potency (Es-2) | Potency (HeLa) | Potency (Hek293T) | Potency (JEG-3) | Potency (OV90) | Potency (PA-1)

O=C(Nc1ccc(N2CCC(C(=O)N3CCOCC3)CC2)cc1)c1cnc(Oc2ccccc2)nc1
inactive: max response (CRL-7250) -3.51% | max response (HEK293) -17.8% | outcome (HaCat [1]) | max response (KB-3-1) -6.22% | max response (NIH3T3) -17.6% | outcome (HACAT [2]) | Potency (C33A) | Potency (CAOV3) | outcome (CASKI) | Potency (Es-2) | Potency (HeLa) | Potency (Hek293T) | Potency (JEG-3) | Potency (OV90) | Potency (PA-1)

O=C(CC1CC(c2ccc(F)cc2F)=NO1)N1CCOCC1 (stereo not given)
inactive: max response (CRL-7250) -1.82% | max response (HEK293) 4.11% | outcome (HaCat [1]) | max response (KB-3-1) -13.2% | max response (NIH3T3) -0.0344% | outcome (HACAT [2]) | Potency (C33A) | Potency (CAOV3) | outcome (CASKI) | Potency (Es-2) | Potency (HeLa) | Potency (Hek293T) | Potency (JEG-3) | Potency (OV90) | Potency (PA-1)

O=C(OCC(O)CO[C@@H]1O[C@H](C(=O)O)[C@@H](O)[C@H](O)[C@H]1O)c1ccccc1 (stereo not given in full)
inactive: max response (CRL-7250) 4.18% | max response (HEK293) -2.05% | outcome (HaCat [1]) | max response (KB-3-1) 0.261% | max response (NIH3T3) 0.296% | outcome (HACAT [2]) | Potency (C33A) | Potency (CAOV3) | outcome (CASKI) | Potency (Es-2) | Potency (HeLa) | Potency (Hek293T) | Potency (JEG-3) | Potency (OV90) | Potency (PA-1)

CC1OC(OC2C(OC3C(O[C@H]4CC[C@@]5(C)C(CC[C@]6(C)C5C(=O)CC5=C7CC(C)(C)CC(O)[C@]7(C)CC[C@]56C)C4(C)C)OC(C(=O)O)C(O)C3O)OCC(O)C2O)C(O)C(O)C1O (stereo not given in full)
inactive: max response (CRL-7250) 0.224% | max response (HEK293) 2.58% | outcome (HaCat [1]) | outcome (KB-3-1) | max response (NIH3T3) -0.899% | outcome (HACAT [2]) inactive [at 9.27 µM] | activity change, negative = cytotoxicity (C33A) 2.35% [at 11.6 µM] | activity change, negative = cytotoxicity (CAOV3) 18.5% [at 11.6 µM] | activity change, negative = cytotoxicity (CASKI) 14.8% [at 11.6 µM] | activity change, negative = cytotoxicity (Es-2) -7.45% [at 11.6 µM] | activity change, negative = cytotoxicity (HeLa) 0.531% [at 11.6 µM] | activity change, negative = cytotoxicity (Hek293T) -3% [at 11.6 µM] | activity change, negative = cytotoxicity (JEG-3) -0.413% [at 11.6 µM] | activity change, negative = cytotoxicity (OV90) -4.22% [at 11.6 µM] | activity change, negative = cytotoxicity (PA-1) 14.2% [at 11.6 µM]

COc1c2ccoc2nc2c(OC)c(O[C@@H]3O[C@@H](C)[C@H](O)[C@@H](O[C@@H]4O[C@H](CO)[C@@H](O)[C@H](O)[C@H]4O)[C@H]3OC(C)=O)ccc12
inactive: max response (CRL-7250) 0.0337% | max response (HEK293) -0.274% | outcome (HaCat [1]) | max response (KB-3-1) 9.99% | max response (NIH3T3) -1.67% | outcome (HACAT [2]) inactive [at 17.4 µM] | Potency (C33A) | Potency (CAOV3) | outcome (CASKI) | Potency (Es-2) | Potency (HeLa) | Potency (Hek293T) | Potency (JEG-3) | Potency (OV90) | Potency (PA-1)

C/C=C1\[C@H](O[C@@H]2O[C@H](CO)[C@@H](O)[C@H](O)[C@H]2O)OC=C(C(=O)O)[C@H]1CC(=O)OCCc1ccc(O)cc1
inactive: max response (CRL-7250) -6.03% | max response (HEK293) -5.51% | outcome (HaCat [1]) | max response (KB-3-1) -0.266% | outcome (NIH3T3) | outcome (HACAT [2]) inactive [at 17.4 µM] | Potency (C33A) | Potency (CAOV3) | outcome (CASKI) | Potency (Es-2) | Potency (HeLa) | Potency (Hek293T) | Potency (JEG-3) | Potency (OV90) | Potency (PA-1)

CCCCCC(=O)N1CCC[C@H]1C(=O)N[C@@H](Cc1ccc(O)cc1)C(=O)OC (Hexanoyl-Pro-Tyr-OMe)
inactive: max response (CRL-7250) 1.02% | max response (HEK293) 4.39% | outcome (HaCat [1]) | max response (KB-3-1) -0.528% | max response (NIH3T3) -4.54% | outcome (HACAT [2]) | Potency (C33A) | Potency (CAOV3) | outcome (CASKI) | Potency (Es-2) | Potency (HeLa) | Potency (Hek293T) | Potency (JEG-3) | Potency (OV90) | Potency (PA-1)

Cc1occc(=O)c1O[C@@H]1O[C@H](CO[C@@H]2OC[C@](O)(CO)[C@H]2O)[C@@H](O)[C@H](O)[C@H]1O
inactive: outcome (CRL-7250) | max response (HEK293) 0.165% | outcome (HaCat [1]) | outcome (KB-3-1) | max response (NIH3T3) 1.4% | outcome (HACAT [2]) inactive [at 17.4 µM] | Potency (C33A) | Potency (CAOV3) | outcome (CASKI) | Potency (Es-2) | Potency (HeLa) | Potency (Hek293T) | Potency (JEG-3) | Potency (OV90) | Potency (PA-1)

CC1C2=CC(=O)OC2(O)CC2C1C(OC(=O)c1ccccc1)C(OC(=O)c1ccccc1)C1(O)C2(C)CCC(O)C1(C)C(=O)O (stereo not given)
inactive: max response (CRL-7250) -2.75% | max response (HEK293) 3.81% | outcome (HaCat [1]) | max response (KB-3-1) -1.08% | max response (NIH3T3) -2.68% | outcome (HACAT [2]) inactive [at 17.4 µM] | Potency (C33A) | Potency (CAOV3) | outcome (CASKI) | Potency (Es-2) | Potency (HeLa) | Potency (Hek293T) | Potency (JEG-3) | Potency (OV90) | Potency (PA-1)
